The target in the experiment is Beta-2 adrenergic receptor (Homo sapiens) (UniProt P07550). The experiment in a line: Adrenergic beta2 receptor (ADRB2) small molecule agonists, cell-based qHTS assay (AID 1963593).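 Further: CHO cells stably overexpressing human ADRB2.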 An outline of the steps: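 CHO cells stably over-expressing ADRB2 were plated overnight at 37C, then dosed with compounds plus a stimulation mix containing 100uM IBMX and 25uM Ro-20-1724 for 0.5hr at room temperature. cAMP was measured by HTRF competition, 1hr.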
Sequence of Beta-2 adrenergic receptor (Homo sapiens) (P07550 whole entry, looked up): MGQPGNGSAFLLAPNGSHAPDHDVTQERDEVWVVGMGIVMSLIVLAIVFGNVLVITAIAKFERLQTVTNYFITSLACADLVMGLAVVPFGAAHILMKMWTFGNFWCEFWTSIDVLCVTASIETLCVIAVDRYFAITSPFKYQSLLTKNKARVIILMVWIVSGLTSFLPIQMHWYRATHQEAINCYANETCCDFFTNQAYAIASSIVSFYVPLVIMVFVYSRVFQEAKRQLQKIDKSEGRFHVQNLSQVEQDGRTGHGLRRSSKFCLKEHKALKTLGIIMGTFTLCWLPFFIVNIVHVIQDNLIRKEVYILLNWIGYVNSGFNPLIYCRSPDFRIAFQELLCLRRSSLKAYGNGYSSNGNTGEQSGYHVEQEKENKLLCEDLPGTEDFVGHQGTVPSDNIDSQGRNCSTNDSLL
On the technique in general: Quantitative high-throughput screening tests each substance at several concentrations.

The results in this text go back to PubChem BioAssay (Tox21).

Inconclusive results are not listed. Entries that show only a call come without a potency. Calls of active or inactive are those of the source. The call rests on the fitted dose curve.

For `COC(=O)c1c(C)cc(O)c(C)c1O`, the Potency result is “inactive”.
As for `CCC(C)c1nccnc1OC` (configuration not stated), the Potency entry was “inactive”.
As for `CC(=O)CC(=O)Nc1ccc(C)cc1C`, the Potency entry was “inactive”.
In the case of `CC(C)(Oc1ccc(Cl)cc1)C(=O)OCCCOC(=O)C(C)(C)Oc1ccc(Cl)cc1`, the Potency entry was “inactive”.
In the case of `O=C(NCC1CN(c2ccc(N3CCOCC3=O)cc2)C(=O)O1)c1ccc(Cl)s1` (configuration not stated), the Potency entry is “inactive”.
`O=C(O)c1cc(Cl)cc([N+](=O)[O-])c1Cl`: the Potency result is “inactive”.
Consider `O=C(Nc1ccc2c(O)c(N=Nc3ccc(N=Nc4ccc(S(=O)(=O)O)cc4)cc3)c(S(=O)(=O)O)cc2c1)c1ccccc1`, for which the Potency result is “inactive”.
`CC/C=C\CC/C=C/C(OCC)OCC`: the Potency entry is “inactive”.
For the compound `O=C(O)C(=O)Cc1c[nH]c2ccccc12`, the Potency entry is “inactive”.
As to `C[C@]12C=CC(=O)C=C1[C@@H](F)C[C@@H]1[C@@H]2[C@@H](O)C[C@@]2(C)[C@H]1CC[C@]2(O)C(=O)CO`, the Potency result is “inactive”.
On to `O=C(O)c1cccc(Cl)n1`, for which the Potency result was “inactive”.
For `CO[Si](C)(OC)c1ccccc1`, the Potency result was “inactive”.
In the case of `NC(=O)Nc1ccc(Cl)c(Cl)c1`, the Potency result was “inactive”.
For `NCC(=O)CCC(=O)O`, the Potency result is “inactive”.
Under `NS(=O)(=O)c1ccc(Cl)c(S(N)(=O)=O)c1` stands “inactive”; under `Oc1ccc(Cl)c2cccnc12`, “inactive”.
As for `SCCCCCCCCS`, the entry is “inactive”; as for `O=C(OCCCCCOC(=O)c1ccccc1)c1ccccc1`, “inactive”.
Under `CCCCNS(=O)(=O)c1ccc(C)cc1` stands “inactive”.
Consider `CN1CCN(c2c(F)cc3c(=O)c(C(=O)O)cn4c3c2OCN4C)CC1`, for which the Potency entry was “inactive”.
As for `OC1CCC(C2CCCCC2)CC1` (configuration not stated), the Potency result was “inactive”.
On to `CS(=O)(=O)c1ccc([C@@H](C[C@H]2CCC(=O)C2)C(=O)Nc2cnccn2)cc1Cl`, for which the Potency entry is “inactive”.
